# In PubChem BioAssay (Tox21):
# Where “and” joins values, the source holds several entries; their conditions need not be identical. Identical values can stand only once. Results filed as inconclusive are left out. Entries that show only a call come without a potency. More than one record can exist for a structure, and the calls need not agree. Calls of active or inactive are those of the source. Unless noted, calls come from the whole dose curve; as a rule, active = well fitted curve in the direction sought with a large enough effect in the repeat runs; inconclusive = weak or mixed curves; inactive = no such curve, though single readings can be large; an effect the other way counts as inactive or inconclusive. Positions of bridges follow the written chain, without caps; N, C: chain ends. Non-standard residues stand in square brackets, D forms with d. Residues, ends and D or L forms follow the SMILES beside them. *: point of attachment. Dab(CH2SO3H) = N[C@@H](CCNCS(=O)(=O)O)C(=O)O; X3 = CC[C@@H](C)CCCCC(=O)*; Dab = NCC[C@H](N)C(=O)O
# Tests used:
# [1] = qHTS assay to identify small molecule antagonists of the glucocorticoid receptor (GR) signaling pathway - cell viability counter screen (AID 720693); note: nearly all actives have a fitted effect of over 55% in size; note: potency is the fitted concentration of half-maximal effect
# [2] = qHTS assay for identifying genotoxic compounds that show differential cytotoxicity against isogenic chicken DT40 cell lines with known DNA damage response pathways - wild type cell line (AID 743012); note: nearly all actives have a fitted effect of over 60% in size; note: potency is the fitted concentration of half-maximal effect
# Outline: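 Using parental DT40 (300 cells/well), compounds delivered in DMSO incubate 40 h at 37 C/5% CO2. CellTiter-Glo reagent then stands 30 min at room temperature, and luminescence gives cell viability.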
# [3] = qHTS assay for identifying genotoxic compounds that show differential cytotoxicity against isogenic chicken DT40 cell lines with known DNA damage response pathways - Rev3 mutant cell line (AID 743014); note: nearly all actives have a fitted effect of over 55% in size; note: potency is the fitted concentration of half-maximal effect
# [4] = qHTS assay for identifying genotoxic compounds that show differential cytotoxicity against isogenic chicken DT40 cell lines with known DNA damage response pathways - Rad54/Ku70 mutant cell line (AID 743015); note: nearly all actives have a fitted effect of over 60% in size; note: potency is the fitted concentration of half-maximal effect
# [5] = target: Androgen receptor (Homo sapiens) (UniProt P10275); experiment: qHTS assay to identify small molecule antagonists of the androgen receptor (AR) signaling pathway (AID 743035; active = well fitted inhibition curve with a large enough effect in the signal ratio in the repeat runs, not every such curve was filed as active; the % refers to the signal ratio; note: potency is the fitted concentration of half-maximal effect)
# Chain of Androgen receptor (Homo sapiens) (P10275 whole entry, looked up): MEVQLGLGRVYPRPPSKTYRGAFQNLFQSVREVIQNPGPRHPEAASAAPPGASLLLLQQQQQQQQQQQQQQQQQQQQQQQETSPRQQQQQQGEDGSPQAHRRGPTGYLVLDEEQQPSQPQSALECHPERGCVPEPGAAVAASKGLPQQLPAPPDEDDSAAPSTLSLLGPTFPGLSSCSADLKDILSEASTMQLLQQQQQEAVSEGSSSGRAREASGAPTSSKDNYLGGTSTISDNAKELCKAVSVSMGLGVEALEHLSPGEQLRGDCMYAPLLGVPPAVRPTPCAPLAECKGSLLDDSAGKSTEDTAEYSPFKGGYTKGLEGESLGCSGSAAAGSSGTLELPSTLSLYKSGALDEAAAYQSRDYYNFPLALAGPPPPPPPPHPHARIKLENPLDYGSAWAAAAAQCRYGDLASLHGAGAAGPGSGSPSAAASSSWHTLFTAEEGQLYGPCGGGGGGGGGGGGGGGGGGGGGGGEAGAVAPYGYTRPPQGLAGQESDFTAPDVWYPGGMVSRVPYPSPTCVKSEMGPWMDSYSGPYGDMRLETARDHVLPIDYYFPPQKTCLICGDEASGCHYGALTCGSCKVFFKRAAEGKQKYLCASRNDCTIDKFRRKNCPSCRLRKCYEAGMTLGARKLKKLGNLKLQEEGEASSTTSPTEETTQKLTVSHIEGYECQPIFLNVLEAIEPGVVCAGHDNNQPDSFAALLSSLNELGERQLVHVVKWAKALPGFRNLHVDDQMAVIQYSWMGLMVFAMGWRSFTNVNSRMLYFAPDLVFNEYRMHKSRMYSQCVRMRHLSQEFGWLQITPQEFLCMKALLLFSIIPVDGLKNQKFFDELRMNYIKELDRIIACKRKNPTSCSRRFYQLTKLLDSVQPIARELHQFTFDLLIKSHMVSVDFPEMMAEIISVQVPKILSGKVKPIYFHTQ
# Outline: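 Using qHTS, AR-UAS-bla GripTite HEK293 cells received compound, then R1881, and were cultured 16 h at 37C/5% CO2 before a 2 h room-temperature LiveBLAzer B/G FRET substrate step and fluorescence measurement.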
# [6] = target: Androgen receptor (Homo sapiens) (UniProt P10275); experiment: qHTS assay to identify small molecule agonists of the androgen receptor (AR) signaling pathway using the MDA cell line (AID 743040; note: nearly all actives have a fitted effect of over 20% in size; note: potency is the fitted concentration of half-maximal effect)
# Outline: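 MDA-kb2 breast carcinoma cells carrying MMTV-luciferase (responsive to AR and GR), plated 5 h then treated 16 h with compounds at 37C, 0% CO2. Read-out was ONE-Glo luminescence after 30 min at room temperature.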
# [7] = qHTS assay to identify small molecule antagonists of the androgen receptor (AR) signaling pathway using the MDA cell line - cell viability counter screen (AID 743041; note: nearly all actives have a fitted effect of over 45% in size; note: potency is the fitted concentration of half-maximal effect)
# Outline: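 MDA-kb2 AR-luc cells (MMTV-luciferase, AR/GR responsive) treated with compounds plus R1881 agonist for 16 h at 37C. CellTiter-Fluor added at 15.5 h; fluorescence read after 30 min in the same wells.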
# [8] = target: Androgen receptor (Homo sapiens) (UniProt P10275); experiment: qHTS assay to identify small molecule antagonists of the androgen receptor (AR) signaling pathway using the MDA cell line (AID 743042; note: nearly all actives have a fitted effect of over 55% in size; note: potency is the fitted concentration of half-maximal effect)
# Outline: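 MDA-kb2 breast carcinoma cells carrying MMTV-luciferase (AR/GR responsive) were co-treated with compounds and the agonist R1881 for 16 h at 37C. Inhibition read as ONE-Glo luminescence; CellTiter-Fluor fluorescence measured in parallel for cytotoxicity.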
# [9] = qHTS assay to identify small molecule antagonists of the androgen receptor (AR) signaling pathway - cell viability counter screen (AID 743033; note: nearly all actives have a fitted effect of over 45% in size; note: potency is the fitted concentration of half-maximal effect)
# [10] = target: Androgen receptor (Homo sapiens) (UniProt P10275); experiment: qHTS assay to identify small molecule agonists of the androgen receptor (AR) signaling pathway (AID 743036; active = well fitted activation curve with a large enough effect in the signal ratio in the repeat runs, with a control signal flat, not every such curve was filed as active; the % refers to the signal ratio)
# Outline: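 In this Tox21 qHTS, 2,000 HEK293 AR-bla cells per well were incubated with compounds for 16 h at 37C and 5% CO2. Fluorescence intensity was recorded 2 h after adding LiveBLAzer B/G FRET substrate at room temperature.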
SMILES,Potency [1],Potency [2],Potency [3],Potency [4],Potency [5],Potency [6],Potency [7],Potency [8],Potency [9],Potency [10]
CCCCCCCCCCCCCCCCCCNC(=O)OC1CCN(C(=O)OC[C@H](COC(=O)N(Cc2cccc[n+]2CC)C(=O)c2ccccc2OC)OC)CC1,16.9 µM (active),5.31 µM (active),6.68 µM (active),5.96 µM (active),10.7 µM (active),inactive,23.7 µM (active),13.3 µM (active),,
CCCOC(=O)c1ccc(O)cc1,inactive,inactive,inactive and 68.6 µM (active),inactive and 65.5 µM (active),,,inactive,,inactive,
CC(C)OC(=O)Nc1ccc2nc(-c3cscn3)[nH]c2c1,inactive,1.68 µM (active),1.88 µM (active),2.37 µM (active),4.25 µM (active),inactive,inactive,inactive,,
CN(C)CCOc1ccc(/C(=C(/CCCl)c2ccccc2)c2ccccc2)cc1,inactive,11.9 µM (active) and 5.1 µM (active),2.66 µM (active) and 1.44 µM (active),9.44 µM (active) and 2.03 µM (active),,,inactive,inactive and 57.2 µM (active),16.3 µM (active),
C1CCc2nnnn2CC1,inactive,inactive,inactive,inactive,,,inactive,,inactive,
O=C[C@H](O)[C@@H](O)[C@@H](O)[C@H](O)CO,inactive,inactive,inactive,inactive,,,inactive,,inactive,
OCl,inactive,inactive,inactive,inactive,,,inactive,,inactive,
NC[C@@H]1CC[C@@H](N)[C@@H](O[C@H]2[C@H](O)[C@@H](O[C@H]3O[C@H](CO)[C@@H](O)[C@H](N)[C@H]3O)[C@H](N)C[C@@H]2N)O1,inactive,inactive,inactive,inactive,inactive,29.8 µM (active),inactive,inactive,,inactive
N#Cc1nc(Cl)c(Cl)c(Cl)c1Cl,19.5 µM (active),1.54 µM (active),1.72 µM (active),1.54 µM (active),,inactive,30.6 µM (active),6.86 µM (active),,
CC(C)Cc1ccc([C@H](C)C(=O)O)cc1,inactive,inactive,inactive,inactive,,,inactive,,inactive,
C=C1C(CCl)(CCl)C2(Cl)C(Cl)C(Cl)C1(Cl)C2(Cl)Cl (configuration not stated),13.4 µM (active),4.73 µM (active) and 30.3 µM (active),2.98 µM (active) and 4.28 µM (active),5.96 µM (active) and 17 µM (active),34.3 µM (active),inactive,inactive,26.6 µM (active),,
NC(=O)[C@H]1O[C@@H](O)[C@H](O)[C@@H](O)[C@@H]1O,inactive,inactive,inactive,inactive,,,inactive,,inactive,
O=C(O)C[C@H](O)C[C@H](O)/C=C/c1c(C2CC2)nc2ccccc2c1-c1ccc(F)cc1,inactive,0.531 µM (active),0.0944 µM (active),1.68 µM (active),1.69 µM (active),inactive,inactive,inactive,,inactive
O=C(CCCN1CCN2CCCC2C1)c1ccc(F)cc1 (configuration not stated),inactive,11.9 µM (active),2.11 µM (active),8.41 µM (active),,,inactive,,inactive,
O=C(CCN1CCC(c2ccccc2)C1)c1ccc2c(c1)OCCO2 (configuration not stated),inactive,2.66 µM (active),4.73 µM (active),4.22 µM (active),,,29.8 µM (active),,inactive,
O=P(O)(O)OP(=O)(O)OP(=O)(O)O,inactive,inactive,inactive,inactive,inactive,inactive,inactive,inactive,,
C[C@]12O[C@H](C[C@]1(O)CO)n1c3ccccc3c3c4c(c5c6ccccc6n2c5c31)CNC4=O,3.01 µM (active),0.237 µM (active),0.376 µM (active),0.376 µM (active),,inactive,11.9 µM (active),2.98 µM (active),,
CC(=O)[C@]1(O)Cc2c(O)c3c(c(O)c2[C@@H](O[C@H]2C[C@H](N)[C@H](O)[C@H](C)O2)C1)C(=O)c1ccccc1C3=O,3.01 µM (active),0.0211 µM (active),0.0211 µM (active),0.0033 µM (active),3.38 µM (active),inactive,15 µM (active),0.422 µM (active),,
O=C(O)[C@@H]1C[C@H](CP(=O)(O)O)CCN1,inactive,inactive,inactive,inactive,inactive,inactive,inactive,inactive,,inactive
C[C@H](NCCc1ccc(O)cc1)[C@H](O)c1ccc(O)cc1,inactive,inactive,inactive,inactive,,,inactive,,inactive,
CCOc1ccc(S(=O)(=O)O)c2cccnc12,inactive,inactive,inactive,inactive,,,inactive,,inactive,
CC(C)C[C@H](NC(=O)[C@@H](COC(C)(C)C)NC(=O)[C@H](Cc1ccc(O)cc1)NC(=O)[C@H](CO)NC(=O)[C@H](Cc1c[nH]c2ccccc12)NC(=O)[C@H](Cc1cnc[nH]1)NC(=O)[C@@H]1CCC(=O)N1)C(=O)N[C@@H](CCCN=C(N)N)C(=O)N1CCC[C@H]1C(=O)NNC(N)=O,inactive,inactive,inactive,inactive,,,inactive,,inactive,
O=C(O)/C=C/C(=O)Nc1ccc(S(=O)(=O)Nc2nccs2)cc1,inactive,inactive,inactive,inactive,,,inactive,,inactive,

SMILES,Potency [1],Potency [2],Potency [3],Potency [4],Potency [5],Potency [6],Potency [7],Potency [8],Potency [9],Potency [10]
CSCC[C@H](NC(=O)[C@H](Cc1ccc(OS(=O)(=O)O)cc1)NC(=O)[C@@H](N)CC(=O)O)C(=O)NCC(=O)N[C@@H](Cc1c[nH]c2ccccc12)C(=O)N[C@@H](CCSC)C(=O)N[C@@H](CC(=O)O)C(=O)N[C@@H](Cc1ccccc1)C(N)=O,inactive,inactive,inactive,inactive,,,inactive,,inactive,
c1ccc2cc3c4ccccc4c4ccccc4c3cc2c1,inactive,inactive,inactive,inactive,,,inactive,,inactive,
CCCCCCCCCCCCN1CCCC1=O,43.6 µM (active),24.3 µM (active),30.6 µM (active),30.6 µM (active),,,inactive,,inactive,
CC[C@@H](C)CCCCC(=O)N[C@@H](CCNCS(=O)(=O)O)C(=O)N[C@H](C(=O)N[C@@H](CCNCS(=O)(=O)O)C(=O)N[C@H]1CCNC(=O)[C@H]([C@@H](C)O)NC(=O)[C@H](CCNCS(=O)(=O)O)NC(=O)[C@H](CCNCS(=O)(=O)O)NC(=O)[C@H](CC(C)C)NC(=O)[C@@H](CC(C)C)NC(=O)[C@H](CCNCS(=O)(=O)O)NC1=O)[C@@H](C)O (X3-[Dab(CH2SO3H)]T[Dab(CH2SO3H)][Dab][Dab(CH2SO3H)][dL]L[Dab(CH2SO3H)][Dab(CH2SO3H)]T; lactam 4-C),inactive,23.7 µM (active),23.7 µM (active),18.8 µM (active),,inactive,inactive,inactive,,inactive
CN(Cc1ccccc1)Cc1ccccc1,inactive,inactive,inactive,inactive,,,inactive,,inactive,
CC(C)CCC[C@@H](C)[C@H]1CC[C@H]2[C@@H]3CC=C4C[C@@H](O)CC[C@]4(C)[C@H]3CC[C@]12C,inactive,inactive,inactive,inactive,,,inactive,,inactive,
CO/N=C(\C(=O)N[C@@H]1C(=O)N2C(C(=O)O)=C(C[N+]3(C)CCCC3)CS[C@H]12)c1csc(N)n1,inactive,inactive,inactive,inactive,inactive,inactive,inactive,inactive,,
O=[N+]([O-])c1ccc(O)c2ncccc12,inactive,2.98 µM (active),2.66 µM (active),5.31 µM (active),,,11.9 µM (active),,10.7 µM (active),
CC[C@H](C)C(=O)O[C@H]1CCC=C2C=C[C@H](C)[C@H](CC[C@@H]3C[C@@H](O)CC(=O)O3)[C@H]21,inactive,2.98 µM (active),2.37 µM (active),11.9 µM (active),15.1 µM (active),inactive,inactive,inactive,,inactive
CC1=C(/C=C/C(C)=C/C=C/C(C)=C/C=C/C=C(C)/C=C/C=C(C)/C=C/C2=C(C)CCCC2(C)C)C(C)(C)CCC1,inactive,inactive,inactive,inactive,inactive,inactive,inactive,inactive,,inactive
CC(C)(Oc1ccc(C2CCCc3ccccc32)cc1)C(=O)O (configuration not stated),inactive,inactive,inactive,inactive,inactive,inactive,inactive,inactive,,inactive
NCC1CCC(C(=O)O)CC1 (configuration not stated),inactive,inactive,inactive,inactive,,,inactive,,,
CN1CC[C@H](c2c(O)cc(O)c3c(=O)cc(-c4ccccc4Cl)oc23)[C@H](O)C1,0.601 µM (active),0.106 µM (active),0.15 µM (active),0.15 µM (active),,inactive,inactive,0.106 µM (active),,
O=C1OC(=O)c2cc(-c3ccc4c(c3)C(=O)OC4=O)ccc21,inactive,17.2 µM (active),54.5 µM (active),54.5 µM (active),,,inactive,,,
CCCCCCCC/C=C\CCCCCCCC(=O)N(CCO)CCO,48.8 µM (active),15.3 µM (active),17.2 µM (active),13.6 µM (active),,,43.1 µM (active),,,
COc1cc2c(cc1O)CCN[C@]21CS[C@@H]2c3c(OC(C)=O)c(C)c4c(c3[C@H](COC1=O)N1[C@@H]2[C@H]2c3c(cc(C)c(OC)c3O)C[C@@H]([C@@H]1O)N2C)OCO4,60.1 nM (active) and 17.4 nM (active),0.9 nM (active) and 2.4 nM (active),0.0486 µM (active),0.0001 µM (active),,,inactive,,,
CCN(CC)CCn1c(=O)c(Cc2ccc(OC)cc2)nc2ccccc21,inactive,26.6 µM (active),29.8 µM (active),,inactive,inactive,inactive,inactive,inactive,inactive
COc1cc([C@@H]2c3cc4c(cc3[C@@H](O[C@@H]3O[C@@H]5CO[C@@H](C)O[C@H]5[C@H](O)[C@H]3O)[C@H]3COC(=O)[C@H]23)OCO4)cc(OC)c1O,inactive,531 nM (active) and 340 nM (active),473 nM (active) and 107 nM (active),53.1 nM (active) and 15.2 nM (active),,,inactive,,,
CCCCCCCCCCCCCC(=O)OCC(COP(=O)([O-])OCC[N+](C)(C)C)OC(=O)CCCCCCCCCCCCC (configuration not stated),inactive,inactive,inactive,inactive,,,inactive,,,
COc1cc(/C=C/C(=O)CC(=O)/C=C/c2ccc(O)c(OC)c2)ccc1O,inactive,8.41 µM (active) and 21.1 µM (active) and 17.3 µM (active),11.9 µM (active) and 12.3 µM (active),10.6 µM (active) and 26.6 µM (active) and 10.9 µM (active),,inactive,inactive,26.6 µM (active) and inactive and 13.8 µM (active),,
Cc1cnc(C(=O)O)c[n+]1[O-],inactive,inactive,inactive,inactive,,,inactive,,,
CCCCCCCCCCCCCCCCCCOCC(COP(=O)([O-])OCC[N+](C)(C)C)OC (configuration not stated),inactive,inactive,inactive,,,,inactive,,inactive,
